{
  "source": "PubChem BioAssay AID743182",
  "about": "(Broad Institute, 2013)",
  "note": "Activity calls are given as the source filed them.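 Rule for the calls: active = cell killing with a fitted half-maximal concentration at most twice the top valid dose tested; inconclusive = flat curve with 30 to 70% signal loss, or poor fit; inactive = the rest.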",
  "data": [
    {"assay": "HEK293 cell cytotoxicity, dose response, cytotoxicity control, luminescence, dry powder, set 8 (AID 743182)", "details": "HEK293T viability, CellTiter-Glo ATP luminescence, 72 h; series mostly up to 26 µM", "values": [
      {"compound": "CSc1ccc(/C=N/NC(=O)c2ccc3nc[nH]c3c2)cc1", "outcome": "inactive"},
      {"compound": "O=C(N/N=C/c1c[nH]c2ccccc12)c1cccc(O)c1", "outcome": "inactive"},
      {"compound": "O=C(N/N=C/c1c[nH]c2ccccc12)c1cccs1", "outcome": "inactive"}
    ]}
  ]
}
